About 83,000 compounds went through this panel and 20% of them were active in at least one assay; those are over-represented in the sample as a whole.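 Note: values are percent growth. 100 is the growth of untreated cells, values between 100 and 0 indicate rising inhibition; between -100 and 0 indicates cell death.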 A number with no mark means an inactive call. Activity calls are given as the source filed them. The calls were made as follows: active = growth percent below 10; inactive = the rest.

Experimental findings from PubChem BioAssay (NCI) are described below.

Some test systems named below: HCT-15 colon; HT29 colon; SNB-75 CNS; SNB-19 CNS; U251 CNS; PC-3 prostate; SK-MEL-5 melanoma; UACC-62 melanoma; LOX IMVI melanoma; SK-MEL-28 melanoma.
What all share (assay): NCI-60 one-dose screen, 48 h (100 = growth as untreated, 0 = no growth, -100 = all killed)
Holding throughout (details): 10 µM unless noted

For the compound `O=C(Nc1cccnc1Nc1ccc(Cl)cc1)c1cn(Cc2ccc(F)cc2)nn1`, the growth in the test with HCT-15 colon is 95.4%; with HT29 colon it was 113%; in the test on SNB-75 CNS, 94.6%; in the test with SNB-19 CNS, 95.9%; with U251 CNS, 99%; with PC-3 prostate it was 94.5%. Moreover, the growth with SK-MEL-5 melanoma is 100%; in the test on UACC-62 melanoma it was 100%; in the test on LOX IMVI melanoma it was 104%; in the test with SK-MEL-28 melanoma, 115%.
For `CC(O)c1ncc(/C=C2\SC(=S)N(Cc3ccccc3)C2=O)s1` (stereo not given), the growth is 97.4% in the test with HCT-15 colon; 59.4% with HT29 colon; 102% in the test on SNB-75 CNS; 106% in the test on SNB-19 CNS; 87.9% in the test with U251 CNS; 97.3% with PC-3 prostate. Further, the growth in the test with SK-MEL-5 melanoma is 93.7%; with UACC-62 melanoma, 99.4%; in the test on LOX IMVI melanoma, 92.7%; in the test with SK-MEL-28 melanoma, 92.2%.
In the case of `COC(=O)C1=Nc2ccc(F)cc2/C1=C\c1sc(Nc2ccc(O)cc2)nc1O`, the growth in the test with HCT-15 colon was 74.3%; in the test with HT29 colon, 106%; in the test on SNB-75 CNS, 33.8%; in the test with SNB-19 CNS, 45.7%; in the test with U251 CNS it was 46.4%; with PC-3 prostate, 52.1%. For the same compound, the growth with SK-MEL-5 melanoma is 60.3%; in the test on UACC-62 melanoma it was 34.3%; in the test on LOX IMVI melanoma, 64%; in the test on SK-MEL-28 melanoma it was 66.1%.
Take `O=C(CSc1nc2ccc([N+](=O)[O-])cc2[nH]1)Nc1ccc(Br)cc1`: the growth was 56.1% with HCT-15 colon; 75.1% in the test on HT29 colon; 61.6% in the test on SNB-75 CNS; 65.6% in the test on SNB-19 CNS; 36.3% with U251 CNS; 44.1% in the test with PC-3 prostate. Besides, the growth with SK-MEL-5 melanoma was 26.3%; with UACC-62 melanoma, 20.8%; in the test on LOX IMVI melanoma, 63.5%; in the test on SK-MEL-28 melanoma it was 54.5%.
On to `CC1O[C@@H]2C[C@@](O)([C@H]1O)n1c3ccccc3c3c4c(c5c6ccccc6n2c5c31)C(=O)NC4=O` (stereo not given in full), for which the growth in the test with HCT-15 colon was 62%; in the test with HT29 colon, 28.6%; in the test with SNB-75 CNS it was 44.8%; with SNB-19 CNS, 35%; in the test on U251 CNS, 24.8%; in the test with PC-3 prostate, 41.2%. For the same compound, the growth with SK-MEL-5 melanoma was 1.39% (active); with UACC-62 melanoma, 9.56% (active); in the test on LOX IMVI melanoma, 7.1% (active); in the test on SK-MEL-28 melanoma, 69.1%.
On to `CC(=O)Nc1c(Cl)cc(Cl)c2c1Cc1cc([N+](=O)[O-])ccc1-2`, for which the growth was 89.7% with HCT-15 colon; 81.4% with HT29 colon; 58% in the test with SNB-75 CNS; 99.8% with SNB-19 CNS; 74.3% in the test on U251 CNS; 81.2% in the test with PC-3 prostate. The growth in the test with SK-MEL-5 melanoma was 103%; in the test on UACC-62 melanoma, 102%; in the test with LOX IMVI melanoma, 76.8%; with SK-MEL-28 melanoma, 100%.
`O=C(CCl)Nc1ccc2c(Nc3cc(O)ccc3Cl)ncnc2c1`: the growth in the test with HCT-15 colon is -81.3% (active); in the test with HT29 colon it was -74.5% (active); in the test on SNB-75 CNS, -96.7% (active); with SNB-19 CNS, -61.9% (active); with U251 CNS, -89.8% (active); with PC-3 prostate, -74.4% (active). In addition, the growth in the test with SK-MEL-5 melanoma was -88.4% (active); in the test with UACC-62 melanoma, -68.7% (active); with LOX IMVI melanoma, -81.6% (active); in the test with SK-MEL-28 melanoma, -66.4% (active).
Regarding `O=C1NC(=C(Cl)Cl)/C(=N/S(=O)(=O)NCCc2c[nH]c3ccccc23)N1`, the growth in the test on HCT-15 colon is 98.6%; with HT29 colon, 15%; with SNB-75 CNS it was 78.5%; in the test on SNB-19 CNS, 53.9%; with U251 CNS, 33.8%; in the test with PC-3 prostate, 83.5%. Moreover, the growth in the test with SK-MEL-5 melanoma is 74.3%; in the test with UACC-62 melanoma it was 61.2%; with LOX IMVI melanoma, 29.8%; with SK-MEL-28 melanoma, 84%.
As for `COc1ccc2nc3ccccc3c(NCc3ccc(F)cc3)c2c1`, the growth in the test with HCT-15 colon was 4.11% (active); with HT29 colon, 0.209% (active); with SNB-75 CNS it was 23.8%; in the test on SNB-19 CNS, 17.7%; in the test with U251 CNS, 22.1%; in the test on PC-3 prostate it was 17.1%. Moreover, the growth was -6.56% (active) in the test on SK-MEL-5 melanoma, 39.1% in the test with UACC-62 melanoma, -66.7% (active) in the test with LOX IMVI melanoma and 35.3% with SK-MEL-28 melanoma.
In the case of `COc1ccc2cc(-c3ccc(-c4ccc(C(=N)N)s4)s3)ccc2c1`, the growth in the test with HCT-15 colon was -81.6% (active); in the test on HT29 colon, -70.8% (active); in the test with SNB-75 CNS, 21%; with SNB-19 CNS, -26.8% (active); in the test on U251 CNS, -85.9% (active); in the test with PC-3 prostate, 23.1%. Also, the growth is 95.1% with SK-MEL-5 melanoma, -16.3% (active) with UACC-62 melanoma, -58.2% (active) in the test on LOX IMVI melanoma and 109% in the test with SK-MEL-28 melanoma.
On to `CC(C)c1ccc(C(=O)Nc2sc3cc(O)ccc3c2C#N)cc1`, for which the growth in the test with HCT-15 colon was 18.9%; in the test on HT29 colon it was 57.8%; in the test with SNB-75 CNS, 22.6%; with SNB-19 CNS, 36%; with U251 CNS it was 29.2%; in the test with PC-3 prostate, 58.6%. Besides, the growth in the test on SK-MEL-5 melanoma was 22.3%; with UACC-62 melanoma it was 18%; in the test with LOX IMVI melanoma, 25.4%; with SK-MEL-28 melanoma, 52.4%.
As for `COc1cc2c(c(OC)c1OC)C(=O)N[C@@H]1[C@@H](O)[C@@H](O)[C@H](O)C[C@@H]21`, the growth in the test on HCT-15 colon was 104%; in the test on HT29 colon, 107%; with SNB-75 CNS it was 102%; in the test with SNB-19 CNS, 99%; with U251 CNS, 98.9%; in the test with PC-3 prostate, 96.5%. The growth with SK-MEL-5 melanoma was 104%; in the test on UACC-62 melanoma, 94.1%; with LOX IMVI melanoma it was 97.7%; in the test with SK-MEL-28 melanoma, 111%.
Turning to `CCCC(O)Cn1ncc(C(=O)OCC)c1NC(=O)NCc1cccc(F)c1` (stereo not given), the growth with HCT-15 colon is 99.7%; in the test with HT29 colon, 88.8%; with SNB-75 CNS, 93.6%; in the test with SNB-19 CNS, 102%; in the test with U251 CNS it was 101%; in the test with PC-3 prostate it was 83.6%. The growth is 101% with SK-MEL-5 melanoma, 97.1% in the test with UACC-62 melanoma, 92.7% in the test on LOX IMVI melanoma and 97.8% with SK-MEL-28 melanoma.
